Sampled rows, rich in hits. Any-hit rate of the full collection: about 21%.
Shiga toxin inh = A qHTS for Small Molecule Inhibitors of Shiga Toxin | actives 9.2% (n = 290,000) | inhibition, % at 38.7 µM | AID 2315, 2010 | Vero cells, Shiga toxin protein synthesis inhibition reporter; in the data active means inhibition mostly above about 28%, no sharp cut-off; inactive means mostly below about 43%; further: 0% is about no effect
NS1 function inh = qHTS Assay for Inhibitors of Influenza NS1 Protein Function; Potency, µM (highest dose often 46.1 µM), for inactives: top-dose activity, positive = more growth; actives 0.4% (n = 270,000); AID 2326, 2010; calls by dose curve; further: potency means the concentration at half of the fitted maximal effect; actives are rising curves; nearly all actives have a fitted effect of over 50% in size
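Growth recovery, yeast-based: influenza A NS1 expressed in S. cerevisiae causes slow growth, and suppressors are detected by OD600. The parent strain without NS1 is used as positive control.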
Pf growth 48h = Primary qHTS for delayed death inhibitors of the malarial parasite plastid, 48 hour incubation | Potency, µM (highest dose often 28.7 µM), without a hit: at the top dose activity change, negative = inhibition, most hits filed as inhibitors | actives 5.9% (n = 310,000) | P. falciparum luciferase growth in erythrocytes, 48 h; further: potency means the concentration at half of the fitted maximal effect; on the % scale 0 is the no-effect control and ±100 the full control effect
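Luciferase-expressing parasites in RBCs, 2% Hct / 0.1% parasitemia final; RPMI 1640 + 0.5% Albumax; 37 C, 5% CO2, one generation; luminescence read-out, lower signal = inhibition.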
CHX counter = Cycloheximide Counterscreen for Small Molecule Inhibitors of Shiga Toxin | cell reporter, cycloheximide protein synthesis inhibition counterscreen | max response, % | actives 12% (n = 300,000) | AID 2314, 2010; in the data active means max response mostly above about 13%, no sharp cut-off; inactive means mostly below about 14%; further: read at 38.3 µM for the half of the compounds with a filed dose; 0% is about no effect
SARS PLP yeast = qHTS of Yeast-based Assay for SARS-CoV PLP; S. cerevisiae expressing SARS-CoV PLpro, growth rescue; Potency, µM (highest dose often 32.9 µM), without a hit: at the highest dose activity, positive = growth rescue, most hits filed as activators; actives 0.19% (n = 330,000); AID 485353, 2010; calls by dose curve; further: potency means the concentration at half of the fitted maximal effect; 0% is about no effect; nearly all actives have a fitted effect of over 55% in size
Pf growth 96h = Primary qHTS for delayed death inhibitors of the malarial parasite plastid, 96 hour incubation | P. falciparum luciferase reporter growth, 96 h | Potency, µM (titrated, usually from 28.7 µM), without a hit: at the highest dose activity change, negative = inhibition, hits mostly inhibitors | actives 6.9% (n = 320,000) | AID 504834, 2011; further: potency means the concentration at half of the fitted maximal effect; on the % scale 0 is the no-effect control and ±100 the full control effect
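P. falciparum expressing integrated firefly luciferase grown in erythrocytes (2% hematocrit, 0.05% parasitemia final) with compounds for 96 hours at 37 C, 5% CO2. Growth inhibition read as loss of luminescence after adding luciferase detection reagent.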
An asterisk follows results filed as active; ? = inconclusive; · = not tested or not shown. Unless noted, the call rests on the fitted dose curve; in most records, active means well fitted inhibition curve with a large enough effect; inconclusive means small, poorly fitted or top-dose-only effect, or another doubt; inactive means no such curve, though single readings can be large or run the other way.

SMILES	Shiga toxin inh	NS1 function inh	Pf growth 48h	CHX counter	SARS PLP yeast	Pf growth 96h
CC(C)Sc1nc2ccc(Br)cc2[nH]1	88*	-34%	33%	36*	-3%	1%
CCN1CCN(c2nc(-c3ccccc3)nc3ccccc23)CC1	-15	-8%	?	-3	-14%	?
COc1ccc(CCNC(=O)CSC2=NS(=O)(=O)c3ccccc3N2)cc1OC	·	·	20%	·	-1%	1%
CSc1nnc(NC(=O)c2ccco2)s1	·	-43%	102%	16*	-7%	15%
Cc1ccc([C@@H]2[C@@H]3C(=O)N(c4ccccc4)C(=O)[C@@H]3[C@]3(C)C(=O)N(Cc4ccc(-c5ccccc5)cc4)CC(=O)N23)o1	8	?	-16%	-2	-2%	-1%
COc1ccccc1NC(=O)C1=C(C)NC(=O)NC1c1cc(C)cs1 (stereo not given)	-2	11%	-6%	-3	-2%	?
C/C(=N\N=C(N)N)c1cccc([N+](=O)[O-])c1	-2	-2%	7%	-5	-6%	?
Cc1cc(C(=O)CSc2ncnc3ccccc23)c(C)n1C1CC1	·	·	?	·	-32%	?
CCOC(=O)Cn1c(=O)c(F)cn(Cc2ccc(OC)c([N+](=O)[O-])c2)c1=O	-8	7%	6%	-3	1%	10µM*
CC(C)c1ccc(-c2nnn(CC(=O)N3CCCCC3)n2)cc1	·	15%	4%	9	2%	7%
CCCCCc1c(C)nc(NCc2ccccc2)[nH]c1=O	8	-62%	2.1µM*	16	-3%	·
CC(=O)c1ccc(S(=O)(=O)N2CCN(S(=O)(=O)c3ccccc3C(F)(F)F)CC2)cc1	-11	12%	9%	-7	1%	?
Cc1cc(O)c(NC(=O)c2cccc([N+](=O)[O-])c2)cc1C	47*	3%	-3%	22*	0%	48%
COc1ccc(CN(CC2CCCO2)C(=O)c2cc3ccccc3oc2=O)cc1 (stereo not given)	3	·	-1%	-2	1%	-2%
O=[N+]([O-])c1ccc2c(c1)nc1n2CCCCC1	22	-4%	30%	15	2%	14%
CC(C)CC(=O)NC(NC(=S)Nc1ccccc1)C(Cl)(Cl)Cl (stereo not given)	-4	-1%	13µM*	1	-4%	3%
COCCn1nnnc1CN1CCC(NC(=O)c2ccc(Br)cc2)CC1	2	-1%	?	2	-6%	-58%
COc1ccc(CCNC(=O)c2cc(C)oc2C)cc1OC	26	?	21%	-2	-1%	2%
O=C(CCN1CCCCCC1)c1ccccc1	9	9%	24%	-3	5%	?
O=C(CSc1nnc(NC(=O)c2ccco2)s1)Nc1cccc(F)c1	78*	-12%	65%	32*	-1%	64%
CN(Cc1ccc(C(C)(C)C)cc1)C(=O)c1ccc2c(c1)OCO2	·	·	?	·	4%	?
Cc1ccccc1NS(=O)(=O)c1cc(C(=O)NCc2ccncc2)ccc1Cl	19	3%	-23%	-5	8%	?
CCOc1cc(S(=O)(=O)NCc2ccccn2)ccc1Cl	12	-3%	-10%	-1	-10%	8.3µM*
O=C(CSc1nccn1Cc1ccco1)Nc1ccccc1F	18	4%	33%	30*	10%	53%
Cc1ccc(NS(=O)(=O)c2ccc3c(c2)NC(=O)CCS3)cc1C	14	-2%	13µM*	2	-5%	?
SMILES	Shiga toxin inh	NS1 function inh	Pf growth 48h	CHX counter	SARS PLP yeast	Pf growth 96h
COc1ncccc1-c1nnn(-c2ccc(Cl)c(Cl)c2)n1	-6	-5%	172%	18*	-1%	246%
O=C(O)c1ccc(COc2ccc3ccccc3c2/C=C2/NC(=O)N(Cc3ccc(F)cc3)C2=O)cc1	2	14%	8.3µM*	7	1%	32%
O=C(CSc1nc2ccccc2c(=O)[nH]1)Nc1ccc(S(=O)(=O)N2CCCC2)cc1	8	-8%	-16%	-5	-3%	2.3µM*
c1ccc(-c2csc(NC3CCCCC3)n2)cc1	148*	-6%	6%	56*	-3%	-62%
Cn1c(O)c(/C=N/NC(=O)c2cc3ccccc3cc2O)c2ccccc21	80*	-6%	?	21	13%	?
O=C(Nc1ccccc1)Nc1ncc([N+](=O)[O-])s1	77*	·	-61%	35*	-4%	-64%
Cc1cc(Cl)c2cc3ccccc3cc2n1	24	-1%	-10%	1	0%	8%
Cc1c(Cl)sn(-c2ccc(Cl)cc2)c1=O	92*	-57%	?	35*	-6%	?
Clc1ccc(/C(Cc2nc3ccccc3[nH]2)=N\Nc2ccccc2)cc1	34*	-3%	?	37*	-7%	?
CC(=O)NCCc1ccc(S(=O)(=O)N2CCOCC2)cc1	18	2%	14%	-2	4%	·
CCCCOc1ccc(C2CC(=O)NC2=O)cc1 (stereo not given)	67*	-2%	42%	36*	-9%	·
COc1ccccc1C(CNC(=O)c1ccc(S(=O)(=O)N2CCCCC2)cc1)N(C)C (stereo not given)	·	·	?	·	2%	3%
C[C@H](CO)N1C[C@H](C)[C@@H](CN(C)S(C)(=O)=O)Oc2c(NC(=O)Nc3ccccc3)cccc2C1=O	·	·	·	·	-43%	·
CCN(CC)S(=O)(=O)c1ccc(OCC(=O)NC(=O)c2ccccc2OC)c([N+](=O)[O-])c1	-4	0%	-14%	-2	2%	0%
CCOC(=O)c1cnc2cc(-c3ccc(Cl)cc3)nn2c1N	35	-15%	34%	27*	3%	123%
Cc1nc(-c2ccccc2)sc1-c1nc(-c2ccncc2)ncc1S(=O)(=O)c1ccccc1	-11	9%	?	13	5%	1.7µM*
COc1cc(NC(=O)C2CC(=O)N(CCc3ccc(F)cc3)C2)cc(OC)c1OC (stereo not given)	-6	-15%	-15%	-4	-2%	9%
Cc1csc(=O)n1CC(=O)OCC(=O)NCc1ccc(Cl)cc1Cl	·	·	-19%	·	6%	15%
NS(=O)(=O)c1ccc(NNC(=O)c2ccccc2C(=O)O)cc1	89	0%	6%	29*	1%	10%
COc1ccc2c(c1)N(C(=O)CN1C(=O)C3CCCCC3C1=O)C(C)(C)C=C2C (stereo not given)	-4	3%	12µM*	-3	16%	12%
Cc1cccc(C2=N/C(=C\c3cccs3)C(=O)O2)c1	15	·	47%	17	3%	?
Cc1cc(C)c(NC(=O)CCCC(=O)O)c(Cl)c1	-6	7%	-6%	-1	-9%	·

Screening data (PubChem BioAssay)
